Screens deposited in PubChem by National Center for Advancing Translational Sciences (NCATS).
A selection: hits, their analogues and other compounds. The true share with any hit is near 0.71%.
TexasRed fluor – Total Fluorescence Counterscreen for Inhibitors of the Interaction of Thyroid Hormone Receptor and Steroid Receptor Coregulator 2; Potency, µM (highest dose often 106 µM), for inactives: at the top dose fluorescence change, negative = quenching; TRb/SRC2 Texas Red total fluorescence interference; AID 1479, 2009; actives 0.29% (n = 280,000); active = well fitted curve in either direction with a large enough effect; inconclusive = small, poorly fitted or top-dose-only effect; note: % is set by controls: 0 for no effect and ±100 for the full control effect
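Human TRb ligand-binding domain at 0.6 uM with 20 nM Texas Red SRC2 peptide in Tris buffer containing 1 uM T3 and 5% DMSO, incubated with compound 5 h at ambient temperature. Total fluorescence (555/632 nm) calculated as parallel + 2 × perpendicular.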
BLM helicase inh – qHTS Assay for Inhibitors of Bloom's syndrome helicase (BLM); recombinant BLM DNA unwinding, fluorescence dequenching; Potency, µM (series often up to 56.1 µM), for inactives: at the highest dose activity change, negative = inhibition, actives largely listed as inhibitors; actives 0.2% (n = 350,000); AID 2528, 2010;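 note: plate controls were vehicle for no effect and no enzyme for full effect; nearly all actives have a fitted effect of over 35% in size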
TRb-SRC2 inh – qHTS for Inhibitors of the Interaction of Thyroid Hormone Receptor and Steroid Receptor Coregulator 2. AID 1469, 2008. TRbeta-SRC2 peptide binding, fluorescence polarization; receptor liganded with 1 µM T3. Potency, µM (series often up to 106 µM), for the others: at the highest dose activity change, negative = inhibition, actives largely listed as inhibitors. actives 0.065% (n = 280,000). Thyroid hormone receptor beta (Homo sapiens), P10828;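 note: plate controls were bound peptide for no effect and peptide without receptor for full effect; nearly all actives have a fitted effect of over 50% in size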
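Polarization signal, normalized between peptide-alone and full complex controls, measured compound effects on T3-liganded human TRb LBD (0.6 uM) binding 20 nM Texas Red SRC2 peptide after 5 hr.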
RECQ1 helicase – qHTS Assay for Inhibitors of RecQ-Like Dna Helicase 1 (RECQ1); ATP-dependent DNA helicase Q1 (Homo sapiens), P46063; RECQ1 DNA unwinding, red fluorescence kinetic read; Potency, µM (titrated, usually from 57.3 µM), for the others: at the highest dose activity, negative = inhibition, most hits filed as inhibitors; actives 0.54% (n = 240,000); AID 2549, 2010;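 note: plate controls were vehicle for no effect and no enzyme for full effect; nearly all actives have a fitted effect of over 30% in size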
Target sequence (P46063 whole entry, looked up): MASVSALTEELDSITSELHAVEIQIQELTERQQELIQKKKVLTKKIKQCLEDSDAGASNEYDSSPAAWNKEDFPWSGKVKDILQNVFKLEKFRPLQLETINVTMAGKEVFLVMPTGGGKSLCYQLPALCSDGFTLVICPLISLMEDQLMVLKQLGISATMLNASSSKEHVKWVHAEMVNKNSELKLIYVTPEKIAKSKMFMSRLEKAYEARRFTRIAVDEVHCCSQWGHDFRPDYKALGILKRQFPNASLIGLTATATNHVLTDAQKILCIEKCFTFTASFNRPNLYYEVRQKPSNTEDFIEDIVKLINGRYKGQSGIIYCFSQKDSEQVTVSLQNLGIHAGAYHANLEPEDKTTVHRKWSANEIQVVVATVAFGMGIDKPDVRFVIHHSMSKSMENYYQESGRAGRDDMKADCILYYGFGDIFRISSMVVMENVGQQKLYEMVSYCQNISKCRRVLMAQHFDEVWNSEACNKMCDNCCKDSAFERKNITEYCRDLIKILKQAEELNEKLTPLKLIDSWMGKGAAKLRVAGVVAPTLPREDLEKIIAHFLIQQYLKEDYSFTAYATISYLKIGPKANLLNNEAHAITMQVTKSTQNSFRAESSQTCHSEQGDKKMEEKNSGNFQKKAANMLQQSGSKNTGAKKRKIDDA
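RECQ1T1 50 nM; forked duplex (20 bp + 30-nt ss tails) 200 nM, ATP 2 mM final; pH 8.0, 2 mM MgCl2, 2.5 ug/ml poly(dI-dC); 15 min compound preincubation; discontinuous kinetic read over 2 h at RT.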
ERG-DNA inh – qHTS for Small Molecule Inhibitors of the ERG Ets/DNA interaction; actives 0.028% (n = 370,000); Potency, µM (top dose mostly 76.9 µM), for the others: top-dose FP activity, negative = inhibition, hits mostly inhibitors; fluorescence polarization, His-ERG Ets domain / labelled DNA; active = well fitted inhibition curve with a large enough effect in the polarisation, with a control signal flat; inconclusive = small, poorly fitted or top-dose-only effect, or effect the other way, or a change in a side signal; inactive = no such curve, though single readings can be large or run the other way; the % refers to the polarisation;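 note: polarization taken with two DNA probes labelled with fluorescein and Texas red; % of control where 0% means no effect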
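His-tagged ERG Ets domain (1 uM in the protein solution; 300mM KCl, 50mM Tris-HCl, 1mM EDTA, 1mM DTT, pH 7.5) received compound, then a probe mix of 5 nM fluorescein-DNA and 100nM Texas-615-DNA. Fluorescence polarization was read for both dyes.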
RGS12 GoLoco inh – qHTS Assay for Inhibitors of RGS12 GoLoco Motif Activity (Red Fluorophore). Guanine nucleotide-binding protein G(i) subunit alpha-1 (Homo sapiens), P63096. Gai1:RGS12 GoLoco peptide FP, rhodamine, 10 min. Potency, µM (highest dose often 61.6 µM), without a hit: at the highest dose activity, negative = inhibition, actives largely listed as inhibitors. actives 0.44% (n = 230,000). AID 880, 2007; active = well fitted inhibition curve with a large enough effect, not every such curve was filed as active; inactive = no such curve, though single readings can be large or run the other way; note: % is set by controls: 0 for no effect and ±100 for the full control effect; nearly all actives have a fitted effect of over 30% in size
The depositor's hits bear a star; i = inactive; ? = inconclusive; . = not tested or not shown; ! = not confirmed by another sample; [ ] = dose if it differs, or a comment. Unless noted, calls come from the whole dose curve; as a rule, active = well fitted curve in the direction sought with a large enough effect; inconclusive = small, poorly fitted or top-dose-only effect, or another doubt; inactive = no such curve, though single readings can be large; an effect the other way counts as inactive or inconclusive. Potency is the fitted concentration of half-maximal effect.

SMILES	TexasRed fluor	BLM helicase inh	TRb-SRC2 inh	RECQ1 helicase	ERG-DNA inh	RGS12 GoLoco inh
CC(C)(C)c1ccc(-c2cn(-c3ccc(Br)cc3)c3[n+]2CCCS3)cc1	-5%	2%	-2%	-12%	6%	35µM*
CC(=O)N(/C=C1\SC(=S)N(c2ccccc2)C1=O)c1ccccc1	2%	-7%	12%	32µM*	86%	25%
CCCC(=O)OC[C@@H](OC(=O)CCC)[C@@H](OC(=O)CCC)[C@H](Cn1c2nc(=O)[nH]c(=O)c-2nc2cc(C)c(C)cc21)OC(=O)CCC	.	-4%	.	.	.	.
Cc1nc2c(ccc3nc(NC(=O)Cc4cccc5ccccc45)sc32)s1	0%	2%	5%	7%	-1%	9%
CCC(C(=O)O)c1ccccc1 (configuration not stated)	0%	-8%	-2%	16%	.	28µM*
CCC(=O)N(C)/C=C1\Sc2ccccc2C1=O	-6%	0%	-1%	-4%	2%	41%
C[N+](C)(C)CCC(=O)c1cccc2ccccc12	1%	.	2%	-11%	.	25µM*!
CCS(=O)(=O)c1ncc(Cl)c(C(=O)Nc2ccc(S(=O)(=O)N(C)c3ccccc3)cc2)n1	-13%	-9%	2%	.	1%	.
O=C1S/C(=C\C=C\c2ccco2)C(=O)N1c1ccc(O)cc1	0%	25µM*	-6%	4%	2%	30%
CSc1nc(SCCO)c2sc3nc(-c4ccco4)c4c(c3c2n1)CC(C)(C)OC4	?	13µM*	10%	13µM*	3%	33%
Cc1ccc2oc(C(=O)Nc3ccc(S(=O)(=O)Nc4nc(C)cc(C)n4)cc3)cc(=O)c2c1	32µM*[quencher]	-8%	-2%	.	5%	.
CC(=O)Nc1c(S(=O)(=O)c2ccccc2)c2nc3ccccc3nc2n1Cc1ccccc1	-3%	-3%	-2%	-4%	-3%	5%
Cc1nnc(Sc2cc(NCCCO)c([N+](=O)[O-])c3nonc23)s1	-4%	-15%	2%	-4%	7%	7.9µM*
CC1CC=CC2C1C(=O)N(Cc1ccccc1)C2c1ccc2ccccc2c1 (configuration not stated)	-2%	-8%	2%	-11%	.	.
CCCCCCc1ccc(-c2ccc(C#N)cc2)cc1	2%	.	0%	-5%	.	1%
Cc1c(N2C(=O)/C(=C\c3ccc(N(C)C)cc3)N(C)C2=S)c(=O)n(-c2ccccc2)n1C	5%	-8%	23%	28µM*	?	165%
COc1ccccc1NC(=O)Cn1c(O)c(N=NC(=O)c2ccccc2O)c2ccccc21	-11%	18µM*	15%	i	5%	27%
O=[N+]([O-])c1ccc(O)cc1C(F)(F)F	1%[201 µM]	.	-9%[201 µM]	.	.	.
O=C(/C=C/C#Cc1cccc(NS(=O)(=O)c2ccccc2)c1)NO	?	6%	-5%	-13%	.	.
COc1ccc2[nH]cc(CCNc3nc(-c4cccnc4)nc4ccccc34)c2c1	.	-3%	.	i	.	-2%
Cc1c(C#N)c(O)[nH]c(=O)c1N=Nc1ccc(Br)cc1C(=O)O	.	-6%	.	.	-3%	.
